From article PMC7862700, “An all-to-all approach to the identification of sequence-specific readers for epigenetic DNA modifications on cytosine”

How the values were obtained:
Test in all cases: DAPPL (digital affinity profiling via proximity ligation, sequencing); 10 mM Tris-HCl pH 7.5, 50 mM NaCl, 1 mM DTT, 4% glycerol, room temperature, 30 min; GST-TFs on glutathione beads, 16-mer random dsDNA library, 0.1% formaldehyde crosslink after washing; high values mean tight binding
Details in all cases: protein: recombinant; tags: N-terminal GST; dsDNA, one strand shown
ELK1 = target: T1, ELK1 (Homo sapiens, UniProt P19419 1-428)
T1 sequence: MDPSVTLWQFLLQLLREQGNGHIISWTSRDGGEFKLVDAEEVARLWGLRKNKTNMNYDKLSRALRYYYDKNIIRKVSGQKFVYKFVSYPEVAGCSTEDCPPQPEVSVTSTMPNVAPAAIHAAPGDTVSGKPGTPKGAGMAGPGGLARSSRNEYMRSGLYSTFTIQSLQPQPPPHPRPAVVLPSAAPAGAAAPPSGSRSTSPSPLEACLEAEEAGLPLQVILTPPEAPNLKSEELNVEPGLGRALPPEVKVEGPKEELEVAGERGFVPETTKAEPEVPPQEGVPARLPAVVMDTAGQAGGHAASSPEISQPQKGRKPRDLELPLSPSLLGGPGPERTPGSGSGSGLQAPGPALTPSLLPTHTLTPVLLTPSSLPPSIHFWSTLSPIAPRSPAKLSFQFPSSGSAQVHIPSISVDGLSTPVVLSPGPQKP
In short: (§1)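 A tag-only sample was pooled with DNA-barcoded human transcription factors that had been expressed in yeast as GST fusions and captured on glutathione beads. The pools were incubated for 30 min at room temperature with 200 nmole of a random double-stranded 16-mer DNA library in Tris/NaCl/DTT/glycerol buffer, then washed, crosslinked with 0.1% formaldehyde, proximity-ligated (BsaI/T4 ligase, 1 h, 37 °C), PCR-amplified and sequenced on an Illumina NextSeq500. Binding signal is each hexamer's read frequency for a factor divided by its frequency for the tag-only sample.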

GABPA = target: T2, GABPA (Homo sapiens, UniProt Q06546 1-454)
T2 sequence: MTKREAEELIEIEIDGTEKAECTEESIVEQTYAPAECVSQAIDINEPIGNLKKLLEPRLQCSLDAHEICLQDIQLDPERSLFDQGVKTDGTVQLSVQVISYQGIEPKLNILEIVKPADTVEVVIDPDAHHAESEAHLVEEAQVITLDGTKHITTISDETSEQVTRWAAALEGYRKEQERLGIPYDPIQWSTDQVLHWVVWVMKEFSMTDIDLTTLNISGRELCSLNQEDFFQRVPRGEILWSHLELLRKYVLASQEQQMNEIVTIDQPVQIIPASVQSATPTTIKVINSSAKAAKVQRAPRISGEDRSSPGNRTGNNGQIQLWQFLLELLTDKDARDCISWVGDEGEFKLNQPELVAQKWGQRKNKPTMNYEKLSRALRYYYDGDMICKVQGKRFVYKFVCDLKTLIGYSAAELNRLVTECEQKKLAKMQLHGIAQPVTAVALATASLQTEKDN
In short: as §1

ERG = target: T3, ERG (Homo sapiens, UniProt P11308 1-479)
T3 sequence: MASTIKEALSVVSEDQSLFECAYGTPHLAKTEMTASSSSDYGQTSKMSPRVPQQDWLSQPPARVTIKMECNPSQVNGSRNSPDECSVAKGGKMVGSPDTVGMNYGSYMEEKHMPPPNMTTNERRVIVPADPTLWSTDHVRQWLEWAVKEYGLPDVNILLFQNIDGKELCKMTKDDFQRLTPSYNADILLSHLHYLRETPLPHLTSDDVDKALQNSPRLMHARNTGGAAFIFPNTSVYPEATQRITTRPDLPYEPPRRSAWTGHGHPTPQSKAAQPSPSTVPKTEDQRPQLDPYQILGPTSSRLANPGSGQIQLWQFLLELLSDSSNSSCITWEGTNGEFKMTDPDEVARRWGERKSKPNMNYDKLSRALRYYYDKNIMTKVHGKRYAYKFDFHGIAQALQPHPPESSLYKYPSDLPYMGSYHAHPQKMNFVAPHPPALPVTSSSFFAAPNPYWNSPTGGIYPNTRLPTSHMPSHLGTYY
In short: as §1

ELF1 = ELF1 (Homo sapiens, UniProt P32519 1-619)
Sequence of ELF1 (P32519 whole entry): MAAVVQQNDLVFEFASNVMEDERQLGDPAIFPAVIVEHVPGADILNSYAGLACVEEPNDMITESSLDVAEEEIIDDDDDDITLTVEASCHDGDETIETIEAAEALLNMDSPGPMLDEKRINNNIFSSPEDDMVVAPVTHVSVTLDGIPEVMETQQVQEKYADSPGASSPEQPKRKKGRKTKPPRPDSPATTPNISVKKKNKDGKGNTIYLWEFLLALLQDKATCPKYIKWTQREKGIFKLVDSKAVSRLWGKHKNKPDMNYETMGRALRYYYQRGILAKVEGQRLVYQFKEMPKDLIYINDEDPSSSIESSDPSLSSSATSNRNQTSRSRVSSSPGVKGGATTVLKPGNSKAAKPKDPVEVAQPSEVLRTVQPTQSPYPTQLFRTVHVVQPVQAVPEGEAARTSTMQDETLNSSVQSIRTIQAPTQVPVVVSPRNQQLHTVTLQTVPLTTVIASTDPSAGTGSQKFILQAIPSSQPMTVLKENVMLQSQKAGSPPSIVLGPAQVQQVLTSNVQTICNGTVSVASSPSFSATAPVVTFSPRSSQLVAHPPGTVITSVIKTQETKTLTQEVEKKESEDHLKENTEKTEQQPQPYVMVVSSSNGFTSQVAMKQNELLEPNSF
In short: as §1

EHF = target: T4, EHF (Homo sapiens, UniProt Q9NZC4 1-300)
T4 sequence: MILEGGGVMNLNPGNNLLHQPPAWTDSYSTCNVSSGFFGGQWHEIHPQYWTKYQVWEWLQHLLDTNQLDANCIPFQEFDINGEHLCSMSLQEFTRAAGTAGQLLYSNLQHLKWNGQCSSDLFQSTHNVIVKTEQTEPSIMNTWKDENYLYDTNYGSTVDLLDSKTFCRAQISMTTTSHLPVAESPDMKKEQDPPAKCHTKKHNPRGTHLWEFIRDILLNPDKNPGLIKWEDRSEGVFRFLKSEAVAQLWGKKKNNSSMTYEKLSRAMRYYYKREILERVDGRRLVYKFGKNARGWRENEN
In short: as §1

SPIB = SPIB (Homo sapiens, UniProt Q01892 1-262)
Sequence of SPIB (Q01892 whole entry): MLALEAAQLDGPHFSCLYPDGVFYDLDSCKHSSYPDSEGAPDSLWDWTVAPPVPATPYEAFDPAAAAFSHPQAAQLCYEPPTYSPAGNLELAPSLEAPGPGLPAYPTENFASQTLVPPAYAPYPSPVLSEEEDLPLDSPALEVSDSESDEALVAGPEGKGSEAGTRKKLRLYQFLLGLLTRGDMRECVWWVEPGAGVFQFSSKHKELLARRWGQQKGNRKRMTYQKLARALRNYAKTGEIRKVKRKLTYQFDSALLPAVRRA
In short: as §1

FEV = target: T5, FEV (Homo sapiens, UniProt Q99581 1-238)
T5 sequence: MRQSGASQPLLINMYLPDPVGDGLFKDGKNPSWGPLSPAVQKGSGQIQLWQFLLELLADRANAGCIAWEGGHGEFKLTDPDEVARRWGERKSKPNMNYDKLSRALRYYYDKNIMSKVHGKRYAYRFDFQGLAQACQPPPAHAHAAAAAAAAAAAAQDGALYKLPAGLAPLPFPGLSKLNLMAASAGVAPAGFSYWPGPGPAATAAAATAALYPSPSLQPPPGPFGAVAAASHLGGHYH
In short: as §1

ETV5 = ETV5 (Homo sapiens, UniProt P41161 1-510)
Sequence of ETV5 (P41161 whole entry): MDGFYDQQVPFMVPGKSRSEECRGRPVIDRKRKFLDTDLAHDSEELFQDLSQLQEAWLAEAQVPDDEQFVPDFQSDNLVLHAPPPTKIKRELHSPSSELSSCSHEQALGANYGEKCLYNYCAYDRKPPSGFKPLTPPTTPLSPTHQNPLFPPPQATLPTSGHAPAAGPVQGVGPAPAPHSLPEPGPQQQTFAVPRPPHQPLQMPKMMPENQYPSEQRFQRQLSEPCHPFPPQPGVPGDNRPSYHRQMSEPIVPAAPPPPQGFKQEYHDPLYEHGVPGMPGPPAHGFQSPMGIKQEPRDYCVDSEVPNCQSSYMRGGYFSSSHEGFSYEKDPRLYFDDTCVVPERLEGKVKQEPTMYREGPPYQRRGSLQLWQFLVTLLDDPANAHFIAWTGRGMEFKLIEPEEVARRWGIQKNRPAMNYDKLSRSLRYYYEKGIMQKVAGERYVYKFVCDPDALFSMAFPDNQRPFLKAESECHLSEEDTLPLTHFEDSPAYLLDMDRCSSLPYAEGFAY
In short: as §1

ELF4 = ELF4 (Homo sapiens, UniProt Q99607 1-663)
Sequence of ELF4 (Q99607 whole entry): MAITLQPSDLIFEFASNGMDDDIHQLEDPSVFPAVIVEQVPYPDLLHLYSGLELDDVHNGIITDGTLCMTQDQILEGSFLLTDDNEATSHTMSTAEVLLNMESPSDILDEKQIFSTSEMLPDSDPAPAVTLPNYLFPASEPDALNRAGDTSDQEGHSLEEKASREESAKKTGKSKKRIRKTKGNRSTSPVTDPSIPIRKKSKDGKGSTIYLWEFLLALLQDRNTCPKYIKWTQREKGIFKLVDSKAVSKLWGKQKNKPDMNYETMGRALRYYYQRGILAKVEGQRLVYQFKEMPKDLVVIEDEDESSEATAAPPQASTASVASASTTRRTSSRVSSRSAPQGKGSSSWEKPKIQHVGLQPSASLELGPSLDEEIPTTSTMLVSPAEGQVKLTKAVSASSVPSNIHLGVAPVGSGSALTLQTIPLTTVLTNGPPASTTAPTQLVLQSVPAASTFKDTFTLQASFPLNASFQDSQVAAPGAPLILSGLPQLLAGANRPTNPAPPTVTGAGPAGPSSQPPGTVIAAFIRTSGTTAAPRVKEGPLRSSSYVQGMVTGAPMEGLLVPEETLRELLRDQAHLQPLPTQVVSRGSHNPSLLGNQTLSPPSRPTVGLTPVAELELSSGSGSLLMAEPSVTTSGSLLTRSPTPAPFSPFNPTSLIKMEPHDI
In short: as §1

ELK4 = target: T6, ELK4 (Homo sapiens, UniProt P28324-2 1-405)
T6 sequence: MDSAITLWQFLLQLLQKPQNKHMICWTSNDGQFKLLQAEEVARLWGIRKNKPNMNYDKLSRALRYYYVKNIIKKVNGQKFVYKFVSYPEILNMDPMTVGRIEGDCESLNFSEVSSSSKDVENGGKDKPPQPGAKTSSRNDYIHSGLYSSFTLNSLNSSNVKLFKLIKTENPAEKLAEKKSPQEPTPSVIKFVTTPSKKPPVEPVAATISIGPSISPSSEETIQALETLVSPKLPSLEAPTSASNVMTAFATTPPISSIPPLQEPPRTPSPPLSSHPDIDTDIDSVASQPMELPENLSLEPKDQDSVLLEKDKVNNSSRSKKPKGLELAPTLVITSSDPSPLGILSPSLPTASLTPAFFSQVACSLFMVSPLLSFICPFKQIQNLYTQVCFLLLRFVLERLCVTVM
In short: as §1

Question: CATTGT was tested. Which binding signal (ELK1) did it give?
Answer: Its binding signal is 1.14 fold enrichment (6-mer frequency, TF over GST control).

Question: And the binding signal (GABPA)?
Answer: Its binding signal is 1.19 fold enrichment (6-mer frequency, TF over GST control).

Question: What about the binding signal (ERG) of the same sequence?
Answer: Its binding signal is 1.12 fold enrichment (6-mer frequency, TF over GST control).

Question: What about the binding signal (ELF1) of the same sequence?
Answer: The binding signal was 1.1 fold enrichment (6-mer frequency, TF over GST control).

Question: And the binding signal (EHF)?
Answer: Its binding signal is 1.14 fold enrichment (6-mer frequency, TF over GST control).

Question: What about the binding signal (SPIB) of the same sequence?
Answer: The binding signal was 1.04 fold enrichment (6-mer frequency, TF over GST control).

Question: And the binding signal (FEV)?
Answer: The binding signal was 1.09 fold enrichment (6-mer frequency, TF over GST control).

Question: And the binding signal (ETV5)?
Answer: Its binding signal is 1.19 fold enrichment (6-mer frequency, TF over GST control).

Question: What about the binding signal (ELF4) of the same sequence?
Answer: The binding signal was 1.14 fold enrichment (6-mer frequency, TF over GST control).

Question: And the binding signal (ELK4)?
Answer: The binding signal was 1.17 fold enrichment (6-mer frequency, TF over GST control).
